Values joined by “and” are separate entries in the source; they are usually repeats but may differ in a detail not shown here. Equal values may be shown once. Out of some 5,500 compounds screened, about 2,000 (36%) were called active. Not shown: some 18% with an inconclusive outcome. Cut-off read from the data, not from the text of the source: active = normalized growth mostly below about 0.91 (no sharp cut-off); inconclusive = no clear call, values can overlap the other calls; inactive = mostly above about 0.92. Some of the results follow. Some structures have more than one record in an assay (separate samples or runs), and their calls can disagree.
Assay: chemical genetic growth profiling, strain panel (AID 1159580);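 note: tested at 20 µM; growth read once vehicle control cultures reached saturation at 30 °C; 1 = growth at the plate median or of vehicle wells; lower values mean less growth of the strain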
Settings: growth OD

Measured: normalized growth

CCN(CC)CCCC(C)Nc1c2ccc(Cl)cc2nc2ccc(OC)cc12 (stereo unspecified)
inactive: S. cerevisiae deletion strains, locus YKL068W, stronger effect = lower value 1 | S. cerevisiae deletion strains, locus YKL160W, strain elf1, stronger effect = lower value 0.931 | S. cerevisiae deletion strains, locus YKR026C, strain gcn3, stronger effect = lower value 1.04 | S. cerevisiae deletion strains, locus YKR091W, strain srl3, stronger effect = lower value 1.02 | S. cerevisiae deletion strains, locus YLL026W, stronger effect = lower value 1.02 | S. cerevisiae deletion strains, locus YLL041C, strain sdh2, stronger effect = lower value 1.03 | S. cerevisiae deletion strains, locus YLR027C, strain aat2, stronger effect = lower value 0.964 | S. cerevisiae deletion strains, locus YLR039C, strain RIC1, stronger effect = lower value 0.949 | S. cerevisiae deletion strains, locus YLR221C, strain rsa3, stronger effect = lower value 0.993 | S. cerevisiae deletion strains, locus YLR258W, strain gsy2, stronger effect = lower value 0.954 | S. cerevisiae deletion strains, locus YLR262C, strain YPT6 (second series), stronger effect = lower value 0.992 | S. cerevisiae deletion strains, locus YLR262C, strain YPT6, stronger effect = lower value 0.945 | S. cerevisiae deletion strains, locus YLR320W, strain mms22, stronger effect = lower value 0.973 | S. cerevisiae deletion strains, locus YLR342W, strain FKS1, stronger effect = lower value 1.01 | S. cerevisiae deletion strains, locus YLR357W, strain rsc2, stronger effect = lower value 1.07 | S. cerevisiae deletion strains, locus YLR370C, strain arc18, stronger effect = lower value 0.955 | S. cerevisiae deletion strains, locus YLR371W, strain rom2, stronger effect = lower value 0.93 | S. cerevisiae deletion strains, locus YLR384C, strain iki3, stronger effect = lower value 1.04 | S. cerevisiae deletion strains, locus YLR418C, strain cdc73, stronger effect = lower value 0.959 | S. cerevisiae deletion strains, locus YML016C, strain PPZ1, stronger effect = lower value 1.01 | S. cerevisiae deletion strains, locus YML120C, strain ndi1, stronger effect = lower value 0.995 | S. cerevisiae deletion strains, locus YMR058W, strain fet3, stronger effect = lower value 0.961 | S. cerevisiae deletion strains, locus YMR078C, strain ctf18, stronger effect = lower value 0.954 | S. cerevisiae deletion strains, locus YMR125W, strain sto1, stronger effect = lower value 0.989 | S. cerevisiae deletion strains, locus YMR129W, stronger effect = lower value 1.04 | S. cerevisiae deletion strains, locus YMR205C, strain PFK2, stronger effect = lower value 0.973 | S. cerevisiae deletion strains, locus YMR231W, strain pep5, stronger effect = lower value 1.02 | S. cerevisiae deletion strains, locus YMR263W, strain SAP30, stronger effect = lower value 0.948 and 0.979 | S. cerevisiae deletion strains, locus YMR307W, strain GAS1, stronger effect = lower value 1.15 and 0.985 | S. cerevisiae deletion strains, locus YNL071W, strain lat1, stronger effect = lower value 1.02 | S. cerevisiae deletion strains, locus YNL175C, strain NOP13, stronger effect = lower value 0.992 | S. cerevisiae deletion strains, locus YNL197C, strain WHI3, stronger effect = lower value 1 | S. cerevisiae deletion strains, locus YNL209W, strain ssb2, stronger effect = lower value 0.985 | S. cerevisiae deletion strains, locus YNL224C, strain SQS1, stronger effect = lower value 0.959 | S. cerevisiae deletion strains, locus YNL248C, strain rpa49, stronger effect = lower value 1.01 | S. cerevisiae deletion strains, locus YNL250W, strain rad50, stronger effect = lower value 0.952 | S. cerevisiae deletion strains, locus YNL271C, strain bni1, stronger effect = lower value 1.02 | S. cerevisiae deletion strains, locus YNL298W, strain CLA4, stronger effect = lower value 1 | S. cerevisiae deletion strains, locus YNL322C, strain KRE1 (second series), stronger effect = lower value 1.01 | S. cerevisiae deletion strains, locus YNR049C, strain mso1, stronger effect = lower value 1.04 | S. cerevisiae deletion strains, locus YOL006C, strain TOP1, stronger effect = lower value 0.847 | S. cerevisiae deletion strains, locus YOR001W, strain rrp6, stronger effect = lower value 0.966 | S. cerevisiae deletion strains, locus YOR070C, strain gyp1, stronger effect = lower value 0.985 | S. cerevisiae deletion strains, locus YOR080W, strain dia2, stronger effect = lower value 1.03 | S. cerevisiae deletion strains, locus YOR083W, strain WHI5 (second series), stronger effect = lower value 0.955 | S. cerevisiae deletion strains, locus YOR083W, strain WHI5, stronger effect = lower value 0.97 | S. cerevisiae deletion strains, locus YOR106W, strain vam3, stronger effect = lower value 0.916 | S. cerevisiae deletion strains, locus YOR136W, strain idh2, stronger effect = lower value 0.928 | S. cerevisiae deletion strains, locus YOR265W, strain rbl2, stronger effect = lower value 1.02 | S. cerevisiae deletion strains, locus YOR270C, strain vph1, stronger effect = lower value 0.996 | S. cerevisiae deletion strains, locus YPL051W, strain arl3, stronger effect = lower value 0.961 | S. cerevisiae deletion strains, locus YPL078C, strain atp4, stronger effect = lower value 0.936 | S. cerevisiae deletion strains, locus YPL106C, strain sse1, stronger effect = lower value 0.984 | S. cerevisiae deletion strains, locus YPL240C, strain hsp82, stronger effect = lower value 0.998 | S. cerevisiae deletion strains, locus YPR119W, strain clb2, stronger effect = lower value 0.946 | S. cerevisiae deletion strains, locus YPR141C, strain kar3, stronger effect = lower value 1.04 | S. cerevisiae deletion strains, locus YPR163C, strain tif3, stronger effect = lower value 1.02
active: S. cerevisiae deletion strains, locus YJR075W, strain HOC1, stronger effect = lower value 0.813 | S. cerevisiae deletion strains, locus YKL009W, strain mrt4, stronger effect = lower value 0.863 | S. cerevisiae deletion strains, locus YKL085W, strain MDH1 (second series), stronger effect = lower value 0.93 | S. cerevisiae deletion strains, locus YKL085W, strain MDH1, stronger effect = lower value 0.93 | S. cerevisiae deletion strains, locus YKL190W, strain CNB1, stronger effect = lower value 0.79 | S. cerevisiae deletion strains, locus YKR001C, strain vps1, stronger effect = lower value 0.616 | S. cerevisiae deletion strains, locus YLL001W, strain dnm1, stronger effect = lower value 0.902 | S. cerevisiae deletion strains, locus YLR058C, strain SHM2, stronger effect = lower value 0.524 | S. cerevisiae deletion strains, locus YLR102C, strain apc9, stronger effect = lower value 0.855 | S. cerevisiae deletion strains, locus YLR113W, strain HOG1, stronger effect = lower value 0.741 | S. cerevisiae deletion strains, locus YLR268W, strain sec22, stronger effect = lower value 0.717 | S. cerevisiae deletion strains, locus YLR330W, strain CHS5, stronger effect = lower value 0.883 | S. cerevisiae deletion strains, locus YLR342W, strain FKS1 (second series), stronger effect = lower value 0.632 | S. cerevisiae deletion strains, locus YML032C, strain rad52, stronger effect = lower value 0.544 | S. cerevisiae deletion strains, locus YML124C, strain tub3, stronger effect = lower value 0.858 | S. cerevisiae deletion strains, locus YMR223W, strain ubp8, stronger effect = lower value 0.508 | S. cerevisiae deletion strains, locus YNL067W, strain RPL9B, stronger effect = lower value 0.703 | S. cerevisiae deletion strains, locus YNL153C, strain GIM3, stronger effect = lower value 0.819 | S. cerevisiae deletion strains, locus YNL183C, strain NPR1, stronger effect = lower value 0.644 | S. cerevisiae deletion strains, locus YNL233W, strain BNI4, stronger effect = lower value 0.756 | S. cerevisiae deletion strains, locus YNL307C, strain MCK1, stronger effect = lower value 0.622 | S. cerevisiae deletion strains, locus YNL322C, strain KRE1, stronger effect = lower value 0.794 | S. cerevisiae deletion strains, locus YNR052C, strain pop2, stronger effect = lower value 0.821 | S. cerevisiae deletion strains, locus YOL012C, strain htz1 2.88 [resistant] | S. cerevisiae deletion strains, locus YOL147C, strain pex11, stronger effect = lower value 0.6 | S. cerevisiae deletion strains, locus YOR061W, strain CKA2, stronger effect = lower value 0.71 | S. cerevisiae deletion strains, locus YOR069W, strain VPS5, stronger effect = lower value 0.848 | S. cerevisiae deletion strains, locus YOR144C, strain elg1, stronger effect = lower value 0.776 | S. cerevisiae deletion strains, locus YOR184W, strain ser1, stronger effect = lower value 0.59 | S. cerevisiae deletion strains, locus YOR231W, strain MKK1, stronger effect = lower value 0.686 | S. cerevisiae deletion strains, locus YOR290C, strain snf2, stronger effect = lower value 0.8 | S. cerevisiae deletion strains, locus YOR316C, strain cot1, stronger effect = lower value 0.751 | S. cerevisiae deletion strains, locus YPL055C, strain LGE1, stronger effect = lower value 0.746 | S. cerevisiae deletion strains, locus YPL241C, strain CIN2, stronger effect = lower value 0.914 | S. cerevisiae deletion strains, locus YPL256C, strain CLN2, stronger effect = lower value 0.797 | S. cerevisiae deletion strains, locus YPR167C, strain met16, stronger effect = lower value 0.866 | S. cerevisiae deletion strains, strain wtn01, stronger effect = lower value 0.665 | S. cerevisiae strains, strain wild type, stronger effect = lower value 0.755
0.743 (active) and 0.988 (inactive): S. cerevisiae deletion strains, locus YNL128W, strain TEP1, stronger effect = lower value
